Measured potencies and affinities stand elsewhere. The source made the active and inactive calls.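 How the source made its calls: active means fitted half-maximal dose no more than twice the top valid tested dose, for compounds that lower signal; inconclusive means fit invalid, or curve flat with activity between -70 and -30; inactive means potency past limit, curve flat within ±30, or signal increasing.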
The compounds below were run against NAD-dependent protein deacylase sirtuin-5, mitochondrial (Homo sapiens) (UniProt Q9NXA8) (assay: SIRT5 deacylase inhibitors, dose response, biochemical, fluorescence imaging, cherry-pick, set 6 (AID 720597;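 further: lower AMC signal can also come from blocking the trypsin step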)). Conditions: Purified SirT5, succinyl-peptide-AMC/trypsin fluorescence; series mostly up to 15 µM.
NAD-dependent protein deacylase sirtuin-5, mitochondrial (Homo sapiens), sequence (Q9NXA8 whole entry, looked up): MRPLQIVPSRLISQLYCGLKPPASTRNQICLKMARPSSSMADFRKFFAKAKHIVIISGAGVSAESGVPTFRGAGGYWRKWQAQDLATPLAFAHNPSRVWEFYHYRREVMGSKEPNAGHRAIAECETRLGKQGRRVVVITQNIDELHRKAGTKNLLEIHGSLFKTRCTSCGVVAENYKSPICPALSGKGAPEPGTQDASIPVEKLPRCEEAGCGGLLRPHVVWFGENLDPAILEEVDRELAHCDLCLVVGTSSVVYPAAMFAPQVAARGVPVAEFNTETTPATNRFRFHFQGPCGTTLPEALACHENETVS

outcome, inactive:
COc1ccc(S(=O)(=O)Nc2ccc3c(c2)C(=O)N([C@H](C)CO)C[C@H](C)[C@@H](CN(C)Cc2ccc(Oc4ccccc4)cc2)O3)cc1
C[C@@H]1CN([C@H](C)CO)S(=O)(=O)c2ccc(C3=CCCCC3)cc2O[C@H]1CN(C)C(=O)Nc1ccc2c(c1)OCO2
COc1ccc(S(=O)(=O)Nc2ccc3c(c2)C(=O)N([C@@H](C)CO)C[C@@H](C)[C@@H](CN(C)S(=O)(=O)c2cccs2)OCCCC[C@H](C)O3)cc1
C[C@H]1CN([C@@H](C)CO)S(=O)(=O)c2ccc(/C=C/c3ccccc3)cc2O[C@@H]1CN(C)Cc1ccccc1
C[C@@H]1CN([C@@H](C)CO)S(=O)(=O)c2ccc(C3=CCCCC3)cc2O[C@H]1CN(C)S(=O)(=O)c1ccc(F)cc1
C[C@@H]1CN([C@H](C)CO)C(=O)Cc2cc(NS(=O)(=O)c3ccccc3)ccc2O[C@H]1CN(C)Cc1ccc(Cl)c(Cl)c1
C[C@@H]1CN([C@@H](C)CO)C(=O)Cc2cc(NS(=O)(=O)c3ccc(F)cc3)ccc2O[C@@H]1CN(C)Cc1ccc(C(F)(F)F)cc1
O=C(NC1CCCC1)[C@H]1[C@H](CO)[C@H]2Cn3c(ccc(-c4ccncc4)c3=O)[C@H]2N1CCc1ccccc1
NC(=O)NCC#Cc1ccc2c(c1)[C@]1(C(=O)N2)[C@H](c2ccccc2OCCO)N2[C@H](c3ccccc3)[C@H](c3ccccc3)OC(=O)[C@H]2[C@@H]1C(=O)N1CCN(c2ncccn2)CC1
CC(C)C#Cc1cnc2c(c1)C(=O)N([C@H](C)CO)C[C@@H](C)[C@H](CN(C)C(=O)CN1CCOCC1)O2
Cc1ccccc1S(=O)(=O)N[C@H]1CC[C@@H](CCn2cc(Cc3ccccc3)nn2)O[C@H]1CO
C[C@H](CO)N1C[C@H](C)[C@@H](CN(C)Cc2ccc(C(=O)O)cc2)Oc2ccc(NS(=O)(=O)c3ccc(Cl)cc3)cc2C1=O
C[C@@H]1CN([C@@H](C)CO)C(=O)c2cc(-c3cccc(F)c3)cnc2O[C@@H]1CN(C)Cc1ccncc1
COc1ccc(S(=O)(=O)Nc2ccc3c(c2)C(=O)N([C@@H](C)CO)C[C@@H](C)[C@H](CN(C)Cc2ccc(C(F)(F)F)cc2)OCCCC[C@@H](C)O3)cc1
COc1ccc(S(=O)(=O)N(C)C[C@H]2Oc3cc(C#CC4CC4)ccc3S(=O)(=O)N([C@@H](C)CO)C[C@H]2C)cc1
O=C(N[C@H]1C=C[C@H](CC(=O)N2CCOCC2)O[C@H]1CO)c1ccccn1
CO[C@H]1CC[C@@H]2CCOc3c(C#N)cccc3C(=O)N(C)C[C@H](C)C(=O)N(C)C[C@@H]1O2
CNC[C@H]1Oc2ccc(NC(=O)Nc3ccc(F)cc3)cc2CC(=O)N([C@H](C)CO)C[C@H]1C
CC(=O)N1[C@H](CO)[C@H](c2ccc(-c3ccncc3)cc2)[C@@H]1CNC(=O)CC1CC1
Cc1ccc(S(=O)(=O)N(C)C[C@@H]2OCCCC[C@H](C)Oc3ccc(NS(=O)(=O)c4ccc(F)cc4)cc3C(=O)N([C@H](C)CO)C[C@@H]2C)cc1
C[C@@H]1CN([C@@H](C)CO)C(=O)Cc2cc(NS(=O)(=O)c3ccc(Cl)cc3)ccc2O[C@H]1CN(C)Cc1ccc(Oc2ccccc2)cc1
O=C(NC1CCCC1)N1CCCCN2[C@H](C1)[C@H](c1ccc(/C=C/c3ccccc3)cc1)[C@@H]2CO
Cc1ccc(S(=O)(=O)N(C)C[C@@H]2OCCCC[C@@H](C)Oc3ccc(NS(=O)(=O)c4ccccc4)cc3C(=O)N([C@H](C)CO)C[C@H]2C)cc1
C[C@H](CO)N1C[C@H](C)[C@@H](CN(C)Cc2ccc(Cl)c(Cl)c2)Oc2ccc(NS(=O)(=O)c3ccccc3)cc2CC1=O
O=C(Cc1ccncc1)N[C@H]1CC[C@H](CCn2cc(-c3ccccc3F)nn2)O[C@@H]1CO
Cc1noc(C)c1S(=O)(=O)Nc1ccc2c(c1)C(=O)N([C@H](C)CO)C[C@@H](C)[C@@H](CN(C)Cc1ccc(C(F)(F)F)cc1)OCCCC[C@@H](C)O2
Cc1cccc(S(=O)(=O)N2CCCCN3[C@@H](CO)[C@H](c4ccc(-c5ccccc5)cc4)[C@@H]3C2)c1
C[C@H](O)C#Cc1ccc2c(c1)O[C@@H](CN(C)Cc1ccc(-c3ccccc3)cc1)[C@H](C)CN([C@H](C)CO)S2(=O)=O
O=C(Nc1cc(F)ccc1F)N1CC(=O)N2[C@H](CO)[C@@H](c3ccc(C#CC4CCCCC4)cc3)[C@@H]2C1
